Measured values published in PubChem BioAssay (Tox21).
Inconclusive results are not listed. Values without a mark were called inactive. Activity calls are given as the source filed them. The call rests on the fitted dose curve.

Assay: p53 small molecule agonists, cell-based qHTS assay with rat liver microsomes (AID 1963578)
Details: HCT-116 p53RE-bla, beta-lactamase ratio, 16 h; series mostly up to 66 µM; activation: at the top concentration
From the text: U.S. Tox21 Program National Center for Advancing Translational Sciences [NCATS] Division of Preclinical Innovation [DPI] U.S. Environmental Protection Agency [EPA] National Institutes of Environmental Health Sciences [NIEHS] National Toxicology Program [NTP] U.S. Food and Drug Administration [FDA] Tox21 Assay Overview: p53, a tumor suppressor protein, is activated following cellular insult, including DNA damage and other cellular stresses. The activation of p53 regulates cell fate by inducing DNA repair, cell cycle arrest, apoptosis, or cellular senescence. The activation of p53, therefore, is a good indicator of DNA damage and other cellular stresses. […] The activation of the reporter gene under culture conditions can be detected by fluorescence intensity. This cell line was used to screen the Tox21 10K compound library in the condition of presence of rat liver microsomes and to identify agonists that activate the p53 signaling pathway after in vitro metabolic activation (Ooka et al., Archive of Toxicology 96:1975-1987, 2022).
Tox21 Assay Protocol Summary: The p53RE-bla cells were dispensed at 4,000cells/3ul/well in 1536-well black-clear bottom plates. After the assay plates were incubated at 37 C, 5% CO2 incubator for 5 hours, 23 nL of compounds dissolved in DMSO, positive controls or DMSO only was transferred to the assay plate. Following compound addition, 3 uL of rat liver microsomes (Molecular Toxicology, Boone, NC) at final concentration of 0.5 mg/mL and 1uL of Beta-Nicotinamide adenine dinucleotide 2-phosphate (NADPH) at final concentration of 0.5 mg/mL were transferred to the assay plate. The plates were incubated at 37 C for 16 hours. 1 uL of LiveBLAzer detection mixture was added to each well and the plates were incubated at room temperature in the dark for 2 h.
On the % scale 0 is the no-effect control and ±100 the full control effect.

Structure (SMILES) | activation | Potency
O=C1C=CC(=O)N1c1ccc(Cc2ccc(N3C(=O)C=CC3=O)cc2)cc1 | -4.62% | –
CC(=O)c1ccc2c(c1)[C@H](NC(=O)c1ccc(F)cc1)[C@@H](O)C(C)(C)O2 | -0.298% | –
Clc1ccc(C(Cn2ccnc2)OCc2ccc(Sc3ccccc3)cc2)c(Cl)c1 (stereo not given) | 0.486% [at 30.3 µM] | –
CC(=O)Oc1ccc(C2(c3ccc(OC(C)=O)cc3)Oc3ccccc3NC2=O)cc1 | 0.449% [at 30.3 µM] | –
C/C=C/C(=O)C1=C(C)CCCC1(C)C | -1.59% | –
O=C1c2ccccc2C(=O)N1CCc1noc(-c2ccc(CN3CCCCCC3)s2)n1 | -3.59% | –
O=C(O)CN(CCN(CC(=O)O)CC(=O)O)CC(=O)O | -7.74% [at 2.33 µM] | –
Nc1cccnc1N | 0% | –
CC(Cc1cccc(C(F)(F)F)c1)NCCOC(=O)c1ccccc1 (stereo not given) | 0.11% [at 30.3 µM] | –
O=[N+]([O-])c1cc(C2CCCCC2)c(O)c([N+](=O)[O-])c1 | -0.304% | –
CCCCCCCCC(CCCCCC)C(=O)O (stereo not given) | 1.05% | –
Nc1ccc(O)c(N)c1 | – | inactive
CCCC(CC)c1ccccc1 (stereo not given) | -5.08% | –
CC1=C(/C=C/C(C)=C/C=C/C(C)=C/C=O)C(C)(C)CCC1 | 1.26% | –
Oc1ccc(Cl)cc1C1CCCC1 | 0.39% | –
CCCCCCCCCCCCCCCCCCCl | 2.88% [at 5.99 µM] | –
CNCC[C@@H](Oc1ccccc1C)c1ccccc1 | 2.27% [at 30.3 µM] | –
C=Cc1ccc(OC(C)=O)cc1 | -0.419% | –
O=[N+]([O-])c1cc[n+]([O-])cc1 | -3.13% | –
[O-][N+](=Nc1ccccc1)c1ccccc1 | 0.39% | –

Structure (SMILES) | activation | Potency
Cc1ccc(O)c2ncccc12 | -15.2% [at 30.3 µM] | –
O=C1NC2CCCCN2C12CCN(CCCN1c3ccccc3CCc3ccc(Cl)cc31)CC2 (stereo not given) | -0.524% [at 30.3 µM] | –
COCCc1ccc(OCC2CO2)cc1 (stereo not given) | -0.353% [at 30.3 µM] | –
CCCCO | 1.66% | –
O=c1cc(-c2ccccc2)oc2cc(O)cc(O)c12 | 0.879% | –
O=C(O)Cc1ccc(Cl)cc1Cl | -5.22% | –
CC1=Nc2ccc3ccccc3c2C1(C)C | -11% | –
CCCCC/C(=C\c1ccccc1)CO | -0.279% | –
ClC(Cl)(Cl)c1ccc(C(Cl)(Cl)Cl)cc1 | 2.54% | –
CN(C)c1ccc(N=NS(=O)(=O)O)cc1 | 12.6% | –
CCCC(CCC)(C(=O)OCC)C(=O)OCC | 0.259% [at 30.3 µM] | –
CCC(=O)/C=C/c1ccc(OC)cc1 | 1.67% | –
CSc1ccc(/C=C2/C(C)=C(CC(=O)O)c3cc(F)ccc32)cc1 | -3.35% [at 30.3 µM] | –
CCOC(=O)NCCOc1ccc(Oc2ccccc2)cc1 | 0.531% | –
CCCCC(CC)CNC(=O)CC(C)OC(=O)CCC(=O)O (stereo not given) | 1.18% [at 30.3 µM] | –
COc1cccc(N(C)C(=S)Oc2ccc3c(c2)CCCC3)n1 | -0.212% [at 30.3 µM] | –
Cc1oc2c(NC(=O)c3c(Cl)cccc3Cl)cccc2c1C(C)(C)O | 4.17% | –
Fc1ccc(C(c2ccc(F)cc2)N2CCNCC2)cc1 | 5.94% [at 30.3 µM] | –
S=c1nccc[nH]1 | -2.97% | –
O=c1cc(-c2ccc(O)cc2)oc2cc(O)cc(O)c12 | – | inactive
